Laboratory results: PubChem BioAssay AID1645887 (National Center for Advancing Translational Sciences (NCATS), 2021)
About 40 (0.2%) of roughly 16,000 compounds were called active. Inconclusive results (about 1%) are left out. The call rests on the fitted dose curve; in most records, active means well fitted activation curve with a large enough effect; inconclusive means small, poorly fitted or top-dose-only effect, or another doubt; inactive means no such curve, though single readings can be large or run the other way. The sample as a whole holds a higher share of actives than the screen did. Some compounds were tested as several samples or in several runs, with calls that do not always agree. Residues, ends and D or L forms follow the SMILES beside them.

Target: Rap guanine nucleotide exchange factor 4 (Homo sapiens) (UniProt Q8WZA2)
Sequence (Q8WZA2 whole entry, looked up): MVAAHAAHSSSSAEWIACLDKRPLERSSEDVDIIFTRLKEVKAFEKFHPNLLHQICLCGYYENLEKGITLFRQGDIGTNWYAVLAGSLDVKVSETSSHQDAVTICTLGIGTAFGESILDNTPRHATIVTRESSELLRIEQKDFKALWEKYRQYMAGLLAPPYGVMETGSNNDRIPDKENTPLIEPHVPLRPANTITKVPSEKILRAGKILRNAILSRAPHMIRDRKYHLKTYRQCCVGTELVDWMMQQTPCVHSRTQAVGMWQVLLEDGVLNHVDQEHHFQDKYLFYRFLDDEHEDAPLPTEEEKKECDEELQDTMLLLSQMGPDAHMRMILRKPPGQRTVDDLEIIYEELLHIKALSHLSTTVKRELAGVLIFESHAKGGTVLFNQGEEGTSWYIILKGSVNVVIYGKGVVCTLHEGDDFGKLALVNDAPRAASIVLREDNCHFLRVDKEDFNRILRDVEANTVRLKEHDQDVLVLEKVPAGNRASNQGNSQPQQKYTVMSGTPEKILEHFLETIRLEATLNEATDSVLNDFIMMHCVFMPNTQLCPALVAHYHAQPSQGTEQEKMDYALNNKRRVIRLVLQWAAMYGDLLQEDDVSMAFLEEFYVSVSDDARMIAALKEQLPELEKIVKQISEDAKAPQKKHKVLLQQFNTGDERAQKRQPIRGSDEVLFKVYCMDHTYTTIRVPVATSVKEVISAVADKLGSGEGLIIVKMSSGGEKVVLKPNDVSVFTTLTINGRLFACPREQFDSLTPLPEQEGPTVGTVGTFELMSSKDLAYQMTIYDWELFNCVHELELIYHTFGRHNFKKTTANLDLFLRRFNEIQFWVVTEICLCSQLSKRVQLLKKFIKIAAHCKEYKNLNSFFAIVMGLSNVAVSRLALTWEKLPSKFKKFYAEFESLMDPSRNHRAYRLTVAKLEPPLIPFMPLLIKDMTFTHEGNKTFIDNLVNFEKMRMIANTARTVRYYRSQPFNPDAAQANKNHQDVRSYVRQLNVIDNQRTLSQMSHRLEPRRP
Assay: Validation qHTS for agonist of cAMP-regulated guanine nucleotide exchange factor 4 (EPAC2);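 on activation: exchange makes BODIPY-GDP fluorescence drop when released from Rap1B; series mostly up to about 150 µM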
Details: EPAC2 Rap1B BODIPY-GDP exchange, fluorescence; activation: active compounds read high
Source text: Principle Investigator: Xiaodong Cheng Ph.D.
The University of Texas Medical Branch, […], TX
In multi-cellular eukaryotic organisms, the effects of cAMP are transduced by two ubiquitously-expressed intracellular cAMP receptors, the classic protein kinase A/cAMP-dependent protein kinase (PKA/cAPK) and the more recently discovered exchange protein directly activated by cAMP/cAMP-regulated guanine nucleotide exchange factor (EPAC/cAMP-GEF). Both PKA and EPAC are ubiquitously expressed in all tissues, and an increase in intracellular cAMP levels will lead to the activation of both PKA and EPAC. Therefore, careful dissections of the individual role and relative contribution of EPAC and PKA within the overall cAMP signaling in various model systems are critical for further elucidating the mechanism of cAMP signaling. To date no EPAC-specific antagonists and agonist, as well as isoform-specific agonists have been reported, and developing EPAC-specific pharmacological probes to determine the physiological functions that EPAC play in the overall cAMP-mediated signaling remains a major challenge within the research field. Furthermore, identified regulators of EPAC may lead to new mechanism-based therapeutic strategies specifically targeting the EPAC / cAMP-signaling components as EPAC has been implicated to play important roles in major human pathological conditions such as diabetes, heart disease, and cancer.
This qHTS will be used to screen the Molecular Libraries Small Molecule Repository (MLSMR) as a concentration-titration series using the NCGC unique quantitative screening (qHTS) platform to find activators for EPAC1. In addition, this assay will also be used as a counterscreen for the EPAC2 qHTS. This fluorescent based assay is developed and validated for EPAC1 that measures exchange using EPAC effector Rap1 complex with BODIPY-GDP, a GDP analog with a tethered fluorophores. Activators are identified by monitoring the change in fluorescence signal as the exchanged free BODIPY-GDP has a reduced fluorescence compared to Rap1-bound BODIPY-GDP. Increase in signal (activation) is the desired outcome for the EPAC1 agonist while no activity in this assay is desired for the EPAC2 agonist counterscreen.
[1] de Rooij, J., Zwartkruis, F. J., Verheijen, M. H., Cool, R. H., Nijman, S. M., Wittinghofer, A., and Bos, J.L. (1998) Nature 396, 474-477.
Briefly, three uL of reagents (100 nM EPAC2, 250 nM RAP1B-BODIPY-GDP, 50 uM GDP) were dispensed into a 1536-well Greiner black solid-bottom medium binding assay plate. Controls and test compounds (23 nL) were transferred to the plate via a Kalypsys pin tool equipped with a 1536-pin array. The plates were centrifuged at 1,000 rpm for 15 seconds followed by 5 minute incubation at room temperature. The assay plates were read at 5 minute intervals for 30 minutes in the ViewLux plate reader using 480nm excitation and 540nm emission filters. The results were normalized to the agonist positive control of 6.5 mM cAMP.
On the % scale 0 is the no-effect control and ±100 the full control effect; potency means the concentration at half of the fitted maximal effect.

activation, inactive:
OC1CCN(Cc2ccc3c(c2)CN(Cc2ccc(Oc4ncccn4)cc2)CCO3)CC1 -1.28%
COC(=O)C1CCN(Cc2ccc3c(c2)CN(C(=O)c2ccc(-n4cnnn4)cc2)CCO3)CC1 -3.06%
OC(c1ccc2c(c1)CN(Cc1cccn1-c1ncccn1)CCO2)C1CCCCC1 (centres undefined) -21.5%
CC(=O)c1ccc(F)c(-c2cc(C)cc3c2OC(CNC(=O)C[C@@H]2C[C@@H](C)NC(=S)N2)C3)c1 (some centres undefined) -13.4%
COc1cccc(-c2nc(N3CCN(C)CC3)c3ccccc3n2)c1 -6.1%
COc1ccccc1/C=C\C(=O)OC[C@@H]1CCCN2CCCC[C@H]12 -21.1%
COc1cc(N)c(N)cc1OC -7.59%
CCCCCCCCCCCCCCCC[n+]1ccc(/C=C/c2c(C)[nH]c3ccccc23)cc1 -30%
COc1ccccc1-c1ccnc(-n2ncc(C(=O)NCc3cccnc3)c2C)n1 8.95%
C[N+]1(Cc2ccccc2)CCC(C(=O)OCC2CCCC2)CC1 (centres undefined) -12.2%
COc1cc(CN2CCOc3ccc(C(O)c4cccnc4)cc3C2)cc(OC)c1 (centres undefined) -13.6%
CCNc1ncc2nc(-c3cccc(C#N)c3)c(=O)n(Cc3cccc(OC)c3)c2n1 3.97%
CN(C)c1ccc(C(=C2C=CC(=[N+](C)C)C=C2)c2ccccc2)cc1 -24.7%
CC(=O)OC1CCC2(C)C3CC(=O)C4(C)C(CC5OC6(CCC(C)CO6)C(C)C54)C3CC[C@H]2C1 (some centres undefined) -13.5%
COc1cccc(CNC(=O)c2c(OC)cc(=O)n3c2CCN(C(=O)c2cc(C)ccc2C)CC3)c1 -2.82%
CO[C@H]1[C@H](NC(=O)c2ccsc2)c2ccccc2C12CCN(Cc1c(O)ccc3ccccc13)CC2 -7.57%
COc1ccc(-n2c(=O)c(-c3cccs3)nc3cnc(Nc4ccccc4)nc32)cc1 -5.89%
CC(N)(COP(=O)(O)O)C(=O)O (centres undefined) 4.78%
CC(=O)OCC(=O)[C@@]1(O)CCC2C3CC(C)C4=CC(=O)C=CC4(C)C3C(O)CC21C (some centres undefined) -21.4%
OC(c1cccnc1)c1ccc2c(c1)CN(Cc1cn(-c3ccccc3)nc1-c1ccccc1)CCO2 (centres undefined) -2.05%
COc1cccc(Cn2c(=O)c(C)nc3cnc(N4CCOCC4)nc32)c1 1.39%
Cc1ccc(C(C)CCN2CCOc3ccc(CN4CCOCC4)cc3C2)o1 (centres undefined) 1.95%
CN1CCN(c2ncc3nc(CCc4ccccc4)c(=O)n(Cc4cccs4)c3n2)CC1 14.9%
COCCn1c(=O)c(CCc2ccccc2)nc2cnc(N3CCN(C)CC3)nc21 -2.75%
Cc1cnc(-n2ncc(C(=O)NCc3ccccn3)c2C2CC2)nc1-c1cccs1 -5.87%
COc1ccccc1-c1nccc(NCc2cccc(C)c2)n1 -13.6%
COCC(=O)N1CCC2(CC1)CN(c1cccc(-c3ccccc3)c1)C2 -17%
CC(C)CC(NC(=O)CN)C(=O)NC(Cc1ccccc1)C(=O)O (stereo not drawn) (H-Gly-Leu-Phe-OH; configuration not given here) -3.33%
CN(C)Cc1ccccc1-c1cncnc1Nc1ccncc1 2.36%
Cn1c2c(c(=O)c3ccccc31)C[C@@H](O)C(C)(C)O2 -9.21%
Cc1c(C(=O)N(C)Cc2cscn2)sc2ncnc(NC[C@H]3CCc4ccccc4O3)c12 -2.34%
COc1ccccc1CN1[C@@H](CC(=O)O)c2ccccc2S1(=O)=O -19.4%
CC(C)CCCC(C)C1CCC2C3C(=O)C=C4CC(O)CC[C@@]4(C)C3CC[C@@]12C (some centres undefined) -16%
CC1=CC(=O)c2ccccc2C1=O -29.9%
CN1CCN(c2ncc3nc(-c4cn(C)c5ccccc45)c(=O)n(Cc4cccs4)c3n2)CC1 -4.2%
Cc1cc2c(c(-c3cnccn3)c1)OC(CNC(=O)c1cc(Cl)ccc1F)C2 (centres undefined) 5.25%
c1ccc2nc3ccccc3cc2c1 -8.02%
CC1(C)CCC2=C(O1)c1ccccc1C(=O)C2=O 17.8%
CCOC(=O)CCC(=O)O[C@H]1C(O[C@@H]2C(C)[C@H](O[C@H]3C[C@@](C)(OC)C(O)C(C)O3)C(C)C(=O)OC(CC)[C@@](C)(O)C(O)[C@H](C)C(=O)C(C)C[C@]2(C)O)OC(C)CC1N(C)C (some centres undefined) -16.2%
O=C(C[N+]12CCCc3cccc(c31)CCC2)c1ccccc1 -2.28%
Cc1cc(=O)oc2c(O)c(O)ccc12 -5.12%
O=C(O)c1ccc2nc(-c3ccccc3)c(-c3ccccc3)nc2c1 11.6%
Clc1ccc[n+](CCCCC[n+]2cccc(Cl)c2)c1 -27.9%
Cc1cc(C)n2nc(C(=O)NCC3Cc4cccc(-c5ccc(S(C)(=O)=O)cc5)c4O3)cc2n1 (centres undefined) 2.37%
Cc1cnc(SCCN2CCOCC2)nc1C1CCCN(C(=O)c2cccc3c(C)c(C)[nH]c23)C1 (centres undefined) -5.56%
Cc1cnc(CNc2cc(-c3ccc(N(C)C)cc3)ncn2)cn1 -19.7%
CCn1c(C)nc2cc(NS(=O)(=O)c3ccccc3)cc(C(=O)N3C[C@@H](C)O[C@@H](C)C3)c21 -0.794%
O=S1(=O)CCOCCCN1Cc1cccc(F)c1 -1.25%
O=C(c1cn(C2CCCN(Cc3cc(Cl)ccc3O)C2)nn1)N1CCCCC1 (centres undefined) -0.543%
CCCCC(=O)OCC(=O)[C@]1(O)Cc2c(O)c3c(c(O)c2[C@@H](O[C@H]2C[C@H](NC(=O)C(F)(F)F)[C@H](O)[C@H](C)O2)C1)C(=O)c1c(OC)cccc1C3=O -1%
CC(=O)Oc1ccc2c(c1)CCC1C2CC[C@]2(C)C(OC(C)=O)CCC12 (some centres undefined) -1.9%
COC(=O)C1C(O)CC[C@H]2CN3CCc4c([nH]c5ccccc45)C3C[C@H]12 (some centres undefined) 2.5%
CN(C)c1ccc(/C=C/c2ccnc3ccccc23)cc1Cl -5.92%
FC(F)(F)C(Cl)Br (centres undefined) -29.1%
Clc1cccc[n+]1CCc1ccccc1 -40.7%
O=C(Nc1ccc(C(F)(F)F)cc1[N+](=O)[O-])O[C@H]1[C@H](Cc2ccccc2)NS(=O)(=O)[C@H]2C[C@@H]3C=C[C@]12O3 -19.6%
C[C@]12CC[C@@H]3c4ccc(OC(=O)c5ccccc5)cc4CC[C@H]3[C@@H]1CC[C@@H]2O -2.11%
CCCCCCCCCCCCCCCCCCN(CCCCCCCCCCCCCCCCCC)c1ccc(/C=C/c2ccnc3ccccc23)cc1 -21.8%
C[N+](C)(CCOc1ccccc1)Cc1cccs1 -2.61%
COc1cc2c(cc1OC)C(=O)N(C)CC2 -9.91%
C=C[C@@H]1c2cc(C)ccc2N(S(=O)(=O)c2ccc(C)cc2)[C@H](c2ccc(OC(C)=O)cc2)C1(C#N)C#N -9.82%
COc1ccc(OC)c(CN2CCCC(c3nc(-c4ccncc4)ncc3-c3ccccc3C)C2)c1 (centres undefined) -2.68%
COc1ccc(C(=O)C[n+]2cccc3cccc(O)c32)cc1 -13.2%
O=C(c1cc(C(F)(F)F)cc(C(F)(F)F)c1)N1CCC2(CCCN(Cc3ccccc3)C2)CC1 -6.26%
COC(=O)c1ccccc1C(=O)NCC1Cc2cc(-c3nc(C)cnc3C)ccc2O1 (centres undefined) -20.8%
Cc1cccc(N(C)C(=S)Oc2ccc3c(c2)CCC3)c1 13.3%
CC(=O)NCCNc1nc(-c2ccccc2CN(C)C)nc2ccccc12 -19.9%
Cc1cc(N(C)C)cc(C)c1/C=C/c1cc[n+](C)c2ccccc12 -16.7%
CC(C)(CNC(=O)c1cnn(-c2nccc(-c3ccccc3F)n2)c1C1CC1)N1CCOCC1 -17.8%
O=c1[nH]c(=O)n(C2CC(O)C(CO)O2)cc1F (centres undefined) -6.18%
CC[C@@H]1[C@H]2CCCC(=O)N3CC[C@@H](C[C@H]1O)[C@@H]23 -8.94%
COC(=O)C1N[C@@H]([C@@H](NC(=O)COc2ccccc2)C(=O)Nc2ccc(OC)cc2)SC1(C)C (some centres undefined) -24.1%

Potency, active:
Cc1cc(/C=C/c2ccnc3ccccc23)ccc1N(C)C 50.1 µM
CC1(C)CCC2=C(O1)c1ccccc1C(=O)C2=O 70.8 µM
CN(C)CCc1c[nH]c2ccc(C[C@H]3COC(=O)N3)cc12 126 µM
Nc1cc(-c2ccncc2)c[nH]c1=O 100 µM
COc1cccc(Nc2ncc3nc(-c4cccs4)c(=O)n(-c4ccccc4)c3n2)c1 50.1 µM
CCN(CC)CCCC(C)Nc1c2ccc(Cl)cc2nc2ccc(OC)cc12 (centres undefined) 89.1 µM
CCNc1ncc2nc(-c3cccs3)c(=O)n(CCC#N)c2n1 50.1 µM
